Molecules are shown by their SMILES. Calls of active or inactive are those of the source. Rule for the calls: active = hit-call score of the fitted dose curve at least 0.9, where 1 is the maximum; inactive = score below 0.9.

human EphA1 Receptor Tyrosine Kinase, EPHA1 (gene 2041), sequence (P21709 whole entry, looked up): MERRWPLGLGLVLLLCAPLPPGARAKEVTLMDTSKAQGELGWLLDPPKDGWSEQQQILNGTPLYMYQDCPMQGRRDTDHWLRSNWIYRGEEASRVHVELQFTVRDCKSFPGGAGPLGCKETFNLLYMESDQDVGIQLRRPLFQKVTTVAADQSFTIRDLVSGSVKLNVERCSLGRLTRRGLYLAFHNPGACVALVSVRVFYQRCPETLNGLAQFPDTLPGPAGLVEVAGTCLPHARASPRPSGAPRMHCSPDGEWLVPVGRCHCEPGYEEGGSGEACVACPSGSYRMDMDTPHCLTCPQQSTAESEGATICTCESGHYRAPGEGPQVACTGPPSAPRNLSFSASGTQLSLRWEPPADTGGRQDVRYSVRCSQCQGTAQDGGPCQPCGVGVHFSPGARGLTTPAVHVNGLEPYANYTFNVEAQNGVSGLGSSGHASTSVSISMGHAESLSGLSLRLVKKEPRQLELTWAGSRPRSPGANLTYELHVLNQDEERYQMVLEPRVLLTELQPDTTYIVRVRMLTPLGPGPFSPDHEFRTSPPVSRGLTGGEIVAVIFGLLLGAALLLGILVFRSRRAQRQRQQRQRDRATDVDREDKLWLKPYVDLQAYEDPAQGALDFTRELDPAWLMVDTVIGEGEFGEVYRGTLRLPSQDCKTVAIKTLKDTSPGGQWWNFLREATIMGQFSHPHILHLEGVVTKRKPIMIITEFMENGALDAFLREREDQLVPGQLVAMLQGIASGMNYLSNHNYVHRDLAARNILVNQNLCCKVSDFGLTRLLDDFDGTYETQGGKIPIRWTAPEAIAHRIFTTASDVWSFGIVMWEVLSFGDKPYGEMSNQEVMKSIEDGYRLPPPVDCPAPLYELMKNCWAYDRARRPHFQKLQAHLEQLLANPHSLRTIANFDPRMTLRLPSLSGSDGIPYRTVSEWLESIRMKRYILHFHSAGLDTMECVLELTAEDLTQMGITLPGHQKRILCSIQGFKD

The experiment deals with human EphA1 Receptor Tyrosine Kinase, EPHA1 (gene 2041) (UniProt P21709). The experiment in a line: ERF_FR_ENZ_hEPHA1: Eurofins (ERF) Enzymatic Radiometric [Km ATP] KinaseProfiler LeadHunter Assay for human EphA1 Receptor Tyrosine Kinase. Here is the method:
ERF_FR_ENZ_hEPHA1 is a biochemical, single-readout assay that uses extracted gene-proteins in a cell-free assay. Measurements were taken 0.5 hour after chemical dosing in a 96-well plate. See EphA1 Human RTK Kinase Enzymatic HTRF Assay [Km ATP], Cerep.ERF_FR_ENZ_hEPHA1 is an assay component calculated from the ERF_FR_ENZ_hEPHA1 assay. It is designed to measure enzyme activity using a type of enzyme reporter as detected by fluorescence intensity with HTRF technology.Data from the assay component ERF_FR_ENZ_hEPHA1 was analyzed at the assay endpoint, ERF_FR_ENZ_hEPHA1, in the positive analysis fitting direction relative to DMSO as the negative control and baseline of activity. Using a type of enzyme reporter, loss-of-signal activity can be used to understand changes in enzymatic activity as they relate to gene EPHA1. To generalize the intended target to other relatable targets, this assay endpoint is annotated to the kinase intended target family, where the subfamily is receptor tyrosine kinase.
EphA1 (h) is incubated with 8 mM MOPS pH 7.0, 0.2 mM EDTA, 250 uM […], 10 mM MgAcetate and [gamma-33P]-ATP (specific activity and concentration as required). The reaction is initiated by the addition of the Mg/ATP mix. After incubation for 40 minutes at room temperature, the reaction is stopped by the addition of phosphoric acid to a concentration of 0.5%. […]
For the compound `O=C(/C=C/c1ccc(O)cc1)CC(=O)/C=C/c1ccc(O)cc1`, the outcome was inactive.

The values above are taken from PubChem BioAssay AID2284076 (EPA ToxCast).
